KCNQ2 enhance: enhances the rat KCNQ2 potassium channel; B-score at 10 µM; 310,000 compounds, 0.54% hits; CHO-K1 KCNQ2, FluxOR thallium flux fluorescence; hits give high values; AID 2239; O88943;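 active = fluorescence ratio B-score at least 3 SD of library B-scores, with initial fluorescence B-score within 3 of them, cut at about 5.3 in these data; same plate scores as AID 2156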;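 note: B-score of peak minus minimum over baseline fluorescence ratio after K+ and Tl+ stimulus; positive B-score means potentiation of KCNQ2 with more thallium influx and brighter signal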
Target sequence (O88943 whole entry, looked up): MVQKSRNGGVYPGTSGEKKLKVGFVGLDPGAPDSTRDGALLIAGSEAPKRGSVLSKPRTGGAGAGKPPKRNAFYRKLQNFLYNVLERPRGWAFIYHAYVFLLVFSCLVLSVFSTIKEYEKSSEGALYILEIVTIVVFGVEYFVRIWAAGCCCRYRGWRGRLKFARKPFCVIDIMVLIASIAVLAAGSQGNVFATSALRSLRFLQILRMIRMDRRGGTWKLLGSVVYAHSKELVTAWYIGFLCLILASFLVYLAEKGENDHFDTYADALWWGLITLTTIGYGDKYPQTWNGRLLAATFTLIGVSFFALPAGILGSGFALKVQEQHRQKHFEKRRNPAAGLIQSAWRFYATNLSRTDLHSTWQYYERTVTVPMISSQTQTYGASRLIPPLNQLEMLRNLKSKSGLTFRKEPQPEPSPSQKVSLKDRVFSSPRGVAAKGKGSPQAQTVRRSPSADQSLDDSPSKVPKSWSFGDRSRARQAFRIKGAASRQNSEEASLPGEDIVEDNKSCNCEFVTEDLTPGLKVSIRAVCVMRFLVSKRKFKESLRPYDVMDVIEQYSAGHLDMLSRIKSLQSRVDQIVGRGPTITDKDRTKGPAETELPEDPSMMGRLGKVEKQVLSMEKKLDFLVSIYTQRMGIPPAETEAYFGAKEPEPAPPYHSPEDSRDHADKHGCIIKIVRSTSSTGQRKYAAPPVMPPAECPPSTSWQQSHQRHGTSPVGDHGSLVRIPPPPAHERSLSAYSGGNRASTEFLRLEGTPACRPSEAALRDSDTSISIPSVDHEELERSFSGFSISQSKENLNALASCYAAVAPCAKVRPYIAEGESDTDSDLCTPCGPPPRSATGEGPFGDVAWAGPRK
KCNQ2 inh: inhibitors of rat KCNQ2 potassium channel; 310,000 compounds, 1.1% hits; CHO-K1 KCNQ2, FluxOR thallium flux, 20 min; hits give low values; B-score at 10 µM; O88943;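 active = fluorescence ratio B-score at most minus 3 library SDs, with starting brightness B-score within 2 library SDs, cut at about -5.5 in these data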
* marks the source's active call; other numbers are inactive results; i = inactive; . = no result given. This is a sample that favours compounds with a hit; in the whole collection about 1.6% have one here.

SMILES	KCNQ2 enhance	KCNQ2 inh
COCCN(C(=O)CCC(=O)Nc1ccccn1)C(C(=O)NC(C)C)c1ccc(C)cc1 (centres undefined)	.	i
COc1ccc(/C(O)=C2\C(=O)C(=O)N(c3cc(C)on3)C2c2cccc(OC)c2OC)cc1C (centres undefined)	0.65	i
CC(C)(C)n1nc2c(c1NC(=O)c1ccc([N+](=O)[O-])cc1)CS(=O)(=O)C2	0.88	i
CC(C)(C)NC(=O)COc1coc(CN2CCN(C(=O)c3ccco3)CC2)cc1=O	.	i
CCSc1nc2c(c(-c3ccc(C)o3)c1C#N)CCCC2	.	i
CCOc1ccc2nc(N3C(=O)/C(=C/c4ccc(Cl)cc4)NC3=S)sc2c1	15.2*	i
CCc1nc(N2CCCCC2C)c2oc3ccccc3c2n1 (centres undefined)	-7.47	-7.47*
CCCCCN1CC(=O)N2Cc3[nH]c4ccccc4c3C[C@H]2C1=O	.	i
Cc1nn(C(C)C(=O)N2CCN(c3ccccn3)CC2)c(=O)c2cc3occc3n12 (centres undefined)	1.02	i
CC(=O)Nc1ccc(SCc2csc(C)n2)cc1	.	i
CCCn1c(/C=C/c2ccccc2)nc2ccccc21	-6.13	-6.13*
CC1(C)C(=S)N(Cc2ccccc2)c2ccccc21	-6.58	-6.58*
Cc1ccc(C(=O)Nc2ccccc2C(=O)N2CC3(C)CC2CC(C)(C)C3)cc1 (centres undefined)	-6.06	-6.06*
COC1(OC)N=C(N)C2(C#N)C(c3ccc(F)cc3)C12C#N (centres undefined)	1.82	i
O=C(COCCOCC(=O)N(c1ccccn1)C1CCCCC1)N(c1ccccn1)C1CCCCC1	0.07	i
Cc1ccc(N(CC2CO2)S(=O)(=O)c2ccc(C)cc2)cc1 (centres undefined)	.	i
CCOC(=O)N1CCN(C(=O)c2ccc3c(c2)N(Cc2ccccc2)CCS3)CC1	.	i
COC1=CC(=O)C(O)=C(CCCCCCC/C=C/CCCCCCCC2=C(O)C(=O)C=C(OC)C2=O)C1=O	-6.64	-6.64*
O=C(NCCc1ccccc1)c1ccc(-c2ccc(F)cc2)o1	-5.84	-5.84*
Cc1cc(Br)ccc1OCC(=O)N(Cc1nc(-c2ccccc2)no1)C(C)C	-5.95	-5.95*
CCCCNc1c(-c2cccc(-c3ccc(OC)cc3)c2)nc2ccc(C)cn12	-6.06	-6.06*
CC(C)N(Cc1ccccc1)C(=O)CCc1ccccc1	.	i
CC(=O)N1CCc2cc(S(=O)(=O)CCC(=O)Nc3cc(C)cc(C)c3)ccc21	0.15	i
CC1CCN(S(=O)(=O)c2ccc3ncn(CC(=O)N4CCN(C)CC4)c(=O)c3c2)CC1	1.76	i
COCCn1nnnc1CN1CCC(C)CC1	0.79	i
SMILES	KCNQ2 enhance	KCNQ2 inh
C/C(=N\Nc1nc2ccccc2[nH]1)c1ccc(C)o1	0.11	i
COc1cccc(C2c3c(oc4ccc(Cl)cc4c3=O)C(=O)N2c2cc(C)on2)c1OC (centres undefined)	-7.19	-7.19*
COc1cc(C=O)ccc1OCC(=O)Nc1cccc(S(=O)(=O)N(C)c2ccccc2)c1	-8.29	-8.29*
COc1cccc(NC(=O)CSc2nc3c(sc4ccccc43)c(=O)n2CCCN2CCCC2)c1	-6.67	-6.67*
CCS(=O)(=O)c1nn2c(N)c(/C=C3/C=CC(=O)C(OC)=C3)c(=O)nc2s1	.	i
COc1ccc(NC2c3ccccc3C(=O)N2Cc2ccc3c(c2)OCO3)cc1 (centres undefined)	.	i
COc1ccc(CCC(=O)Nc2cc3c4c(c2)CCC(=O)N4CCC3)cc1	1.15	i
COc1cccc(C(c2nnnn2CCc2ccccc2)N2CCN(c3ccccc3)CC2)c1OC (centres undefined)	-6.69	-6.69*
Cc1ccccc1-n1nc2c(c1NC(=O)/C=C\c1ccc3c(c1)OCO3)CSC2	-6.65	-6.65*
COCCCNC(=O)CSc1nc2ccccc2c(=O)n1CCCN1CCCCC1	0.68	i
Cc1ccc(C)c(NS(=O)(=O)c2cc(C(=O)Nc3ccccc3-c3ccccc3)ccc2Cl)c1	-7.09	-7.09*
COc1ccc(C(=O)NC2CCCN(Cc3ccc(Cl)cc3)C2)c(OC)c1 (centres undefined)	.	i
CCn1c(-c2cc(-c3cc(OC)ccc3OC)nc3ccccc23)n[nH]c1=S	.	i
CC(C)CNC(=O)c1nc(-c2ccccc2)n(-c2ccccc2)n1	.	i
COc1ccc(-c2noc(CNC(=O)CCN3C(=O)[C@H]4CC=CC[C@H]4C3=O)n2)cc1	0.04	i
O=C1c2ccccc2C(=O)C12OC(c1ccccc1)C1(C(=O)c3ccccc3C1=O)C2c1ccc([N+](=O)[O-])cc1 (centres undefined)	-7.9	-7.9*
CCOC(=O)C1CCCN(C(=O)c2cnn3c(C(F)(F)F)cc(-c4ccccc4)nc23)C1 (centres undefined)	.	i
CC1CCCCN1C(=O)c1cc2nc(-c3ccccc3)cc(-c3ccccc3)n2n1 (centres undefined)	-5.71	-5.71*
Cc1cc(S(=O)(=O)N2CCOCC2)c(C)s1	1.73	i
CCCn1c(NCc2cccc(OC)c2OC)nc2ccccc21	-5.86	-5.86*
Cc1cccc(C(C)C)c1NC(=O)C(C)OC(=O)Cc1n[nH]c(=O)c2ccccc12 (centres undefined)	-6.67	-6.67*
Cn1c(=O)[nH]c(=O)c2c1nc([N+](=O)[O-])n2Cc1ccccc1	-6.16	-6.16*
Cc1ccc(-n2c(SCC(=O)Nc3ccc4c5c(cccc35)CC4)nc(O)c(C)c2=O)cc1	7.02*	i
COc1ccc(C(=O)Nn2c(SCc3ccc([N+](=O)[O-])cc3)nc3ccccc3c2=O)cc1	-6.22	-6.22*
O=C(NNC(=S)NC(=O)c1sc2ccccc2c1Cl)c1ccc(Cl)cc1	13.3*	i
SMILES	KCNQ2 enhance	KCNQ2 inh
COc1ccc(C2=Nc3ccc(C)cc3C(c3ccccc3)N2CC(=O)NN)cc1 (centres undefined)	2.66	i
COc1ccc(O[C@H]2C=C[C@@H](c3ccccc3)O[C@@H]2CO/N=C(\C)CCN2CCc3nc(-c4ccccc4)c(-c4ccccc4)cc3C2)cc1	7.48*	i
CCN(CC)S(=O)(=O)c1ccc(N2CCOCC2)c(NC(=O)c2ccccc2F)c1	.	i
Cc1cc(C)n(-c2ccc(NC(=O)C3CCCCN3C(=O)c3ccoc3C)cc2)n1 (centres undefined)	.	i
CCc1ccc(NC(=O)C2CCN(S(=O)(=O)c3ccc4[nH]c(=O)ccc4c3)CC2)cc1	.	i
Cc1cc(SCC(=O)c2cccs2)n2nc(C)c(-c3ccc(Cl)cc3)c2n1	2.39	i
O=C(Nc1ccc(Cc2ccncc2)cc1)c1ccc([N+](=O)[O-])o1	.	i
Cc1ccc(S(=O)(=O)N2CCN=C2SCc2ccc(Cl)c(Cl)c2)cc1	.	i
COc1ccc(Cl)cc1C(=O)Nc1cccc(-c2ccc3nncn3n2)c1	1.25	i
CCN(Cc1ccncc1)Cc1cn[nH]c1-c1ccc(OC)cc1F	0.77	i
CCc1ccc(-c2nc(NC(=S)NC(=O)c3cccs3)sc2C)cc1	1.69	i
Cc1[nH]c(C)c(S(=O)(=O)NCc2ccc(OC(C)C)cc2)c1C(=O)N1CCCC1	-5.65	-5.65*
CNC(=S)N/N=C/c1cn(CCOc2cccc(OC)c2)c2ccccc12	0.75	i
CCCOc1ccc(CSC(=N)N)cc1C(=O)OC	2.12	i
COc1cc(/C=C2\SC(=Nc3ccccc3)N(Cc3ccco3)C2=O)ccc1OC(C)C(=O)O (centres undefined)	.	i
Cc1cnc(C(=O)NC2CCSc3ccccc32)cn1 (centres undefined)	1.28	i
Cc1cccc(Cc2cnc(N3C(=N)SC(C)C3=O)s2)c1 (centres undefined)	6*	i
COc1ccc(CCNCC(O)COc2cccc(Br)c2)cc1OC (centres undefined)	.	i
CC(SCC(=O)Nc1ccc(F)cc1)c1nc2ccccc2c(=O)[nH]1 (centres undefined)	0.59	i
O=C(O)c1c(NC(=O)N2CCOCC2)sc2c1CCCC2	.	i
COc1ccc(Cl)cc1S(=O)(=O)NC(C)C(=O)NCc1ccc2c(c1)OCO2 (centres undefined)	0.01	i
CN(C)CCCn1c(NC(=O)C2CCCCC2)nc2ccccc21	0.81	i
CC(=O)Nc1cc(C(F)(F)F)ccc1N1CCOCC1	0.43	i
